For some assays here: Measured potencies and affinities stand elsewhere.

In ChEMBL document CHEMBL3988442, “University of Dundee, Small-Polar-MMV Screening Library” (2021) one finds Percent Effect data, which are given here for 10 compounds.

Holding throughout (set-up): scale not given: direction of the effect not stated beside the values
Assay [1] has as its target Protein translocase subunit SecA (Escherichia coli (strain K12)) (UniProt P10408). The assay is described as follows: Assay to Identify E. coli SecA ATPase Inhibitors. The assay is classed as functional. Particulars: 30 µM.
The target in assay [2] is T1, Ubiquitin-activating enzyme e1, putative (Leishmania donovani (strain BPK282A1)) (UniProt E9BSI1).
T1 sequence (whole entry): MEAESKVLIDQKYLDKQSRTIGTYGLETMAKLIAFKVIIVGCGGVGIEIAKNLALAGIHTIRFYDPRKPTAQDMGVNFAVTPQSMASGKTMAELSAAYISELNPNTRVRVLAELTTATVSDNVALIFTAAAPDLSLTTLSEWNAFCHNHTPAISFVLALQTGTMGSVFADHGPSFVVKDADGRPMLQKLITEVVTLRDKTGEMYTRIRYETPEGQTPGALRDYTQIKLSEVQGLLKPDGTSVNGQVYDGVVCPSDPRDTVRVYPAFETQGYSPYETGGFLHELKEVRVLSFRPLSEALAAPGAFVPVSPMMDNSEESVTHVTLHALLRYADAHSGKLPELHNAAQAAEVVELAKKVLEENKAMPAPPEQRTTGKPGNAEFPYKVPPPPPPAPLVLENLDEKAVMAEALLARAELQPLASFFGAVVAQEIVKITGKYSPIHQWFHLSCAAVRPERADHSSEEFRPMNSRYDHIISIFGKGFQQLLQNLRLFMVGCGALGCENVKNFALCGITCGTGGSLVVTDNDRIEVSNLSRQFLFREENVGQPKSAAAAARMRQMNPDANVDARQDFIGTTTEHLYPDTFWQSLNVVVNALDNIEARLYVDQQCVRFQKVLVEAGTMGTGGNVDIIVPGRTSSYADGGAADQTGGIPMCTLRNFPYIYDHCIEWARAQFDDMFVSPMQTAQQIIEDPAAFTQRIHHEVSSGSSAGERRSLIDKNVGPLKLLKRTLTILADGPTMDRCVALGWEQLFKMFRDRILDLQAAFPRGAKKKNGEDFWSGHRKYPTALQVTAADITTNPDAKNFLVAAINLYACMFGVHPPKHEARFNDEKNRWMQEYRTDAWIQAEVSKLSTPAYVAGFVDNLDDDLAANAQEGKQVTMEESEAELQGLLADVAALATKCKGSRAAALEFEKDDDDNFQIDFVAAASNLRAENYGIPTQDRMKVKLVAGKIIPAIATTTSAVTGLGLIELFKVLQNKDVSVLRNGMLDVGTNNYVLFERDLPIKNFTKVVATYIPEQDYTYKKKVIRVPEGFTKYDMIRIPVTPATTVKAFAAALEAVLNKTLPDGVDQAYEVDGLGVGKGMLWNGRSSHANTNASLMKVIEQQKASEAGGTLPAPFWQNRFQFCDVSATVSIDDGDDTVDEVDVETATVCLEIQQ
As to the kind of experiment: Leishmania donovani Ubiquitin Activating Enzyme (LdE1). Particulars: 30 µM. It counts as functional.

Assay [3] concerns the target AMP-activated protein kinase, AMPK (Homo sapiens) (UniProt P54646+O43741+P54619+Q9UGJ0+Q9Y478+Q13131+Q9UGI9). The assay is described as follows: AMP-dependent Kinase enzyme assay. An in vitro enzyme assay that detects ADP turnover that is directly proportional to AMPK activity. This uses naive AMPK that is activated during the assay with MK-8722. The assay is classed as functional. To be noted: 30 µM.

Assay [4] addresses Sialic acid-binding Ig-like lectin 9 (Homo sapiens) (UniProt Q9Y336). The assay is described as follows: Hs-Siglec9 ALPHAscreen SOP 20170721. To be noted: 10 µM. For orientation: In Alpha technology, singlet oxygen from a donor bead excites a nearby acceptor bead.
A further assay deals with Trypanosoma cruzi. As to the kind of experiment: Trypanosoma cruzi phosphomannomutase and mannose-1-phosphate guanylyltransferase assay. Particulars: 10 µM. The assay is classed as functional.
The target in assay [5] is T2, Arginase-2, mitochondrial (Homo sapiens) (UniProt P78540).
T2 sequence (whole entry): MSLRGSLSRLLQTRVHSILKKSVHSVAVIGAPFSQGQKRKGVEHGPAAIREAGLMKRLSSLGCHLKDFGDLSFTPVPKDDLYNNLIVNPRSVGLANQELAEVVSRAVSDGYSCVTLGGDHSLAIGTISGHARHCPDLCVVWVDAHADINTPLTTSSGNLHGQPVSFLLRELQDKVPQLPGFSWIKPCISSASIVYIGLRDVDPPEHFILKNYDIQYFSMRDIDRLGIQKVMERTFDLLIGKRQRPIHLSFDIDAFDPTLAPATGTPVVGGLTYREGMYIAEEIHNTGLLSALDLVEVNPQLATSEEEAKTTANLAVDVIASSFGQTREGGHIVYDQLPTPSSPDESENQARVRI
As to the kind of experiment: in vitro enzyme assay to detect the production of urea directly proportional to the activity of Arginase II. Note: in the data most compounds retested in dose-response had high values. The assay is classed as functional. To be noted: 33.3 µM.

Assay [6] has as its target T3, Proteasome subunit beta (Trypanosoma cruzi) (UniProt O96673).
T3 sequence (whole entry): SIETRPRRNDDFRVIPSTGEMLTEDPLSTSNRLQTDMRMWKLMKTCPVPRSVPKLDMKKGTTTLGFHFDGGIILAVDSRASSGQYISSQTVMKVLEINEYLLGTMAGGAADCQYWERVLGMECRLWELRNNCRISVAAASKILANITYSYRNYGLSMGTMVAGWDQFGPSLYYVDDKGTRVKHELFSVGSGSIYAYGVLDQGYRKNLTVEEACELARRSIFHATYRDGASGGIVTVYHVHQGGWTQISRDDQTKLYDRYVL
As to the kind of experiment: Trypanosoma cruzi proteasome chymotrypsin-like activity (TcProtChymo) assay. Note: in the data most compounds retested in dose-response had high values. It counts as functional. To be noted: 9.37 µM.

A further assay is filed under the species Homo sapiens. As to the kind of experiment: To identify inhibition of the IFN signalling (Jak-Stat) pathway via expression of an eGFP reporter gene under the control of an IFN-stimulated response element (ISRE) containing MxA promoter. The assay is classed as functional. Particulars: 30 µM.
The target of assay [7] is T4, Tyrosyl-tRNA synthetase, putative (Trypanosoma cruzi (strain CL Brener)) (UniProt Q4DSP6).
T4 sequence (whole entry): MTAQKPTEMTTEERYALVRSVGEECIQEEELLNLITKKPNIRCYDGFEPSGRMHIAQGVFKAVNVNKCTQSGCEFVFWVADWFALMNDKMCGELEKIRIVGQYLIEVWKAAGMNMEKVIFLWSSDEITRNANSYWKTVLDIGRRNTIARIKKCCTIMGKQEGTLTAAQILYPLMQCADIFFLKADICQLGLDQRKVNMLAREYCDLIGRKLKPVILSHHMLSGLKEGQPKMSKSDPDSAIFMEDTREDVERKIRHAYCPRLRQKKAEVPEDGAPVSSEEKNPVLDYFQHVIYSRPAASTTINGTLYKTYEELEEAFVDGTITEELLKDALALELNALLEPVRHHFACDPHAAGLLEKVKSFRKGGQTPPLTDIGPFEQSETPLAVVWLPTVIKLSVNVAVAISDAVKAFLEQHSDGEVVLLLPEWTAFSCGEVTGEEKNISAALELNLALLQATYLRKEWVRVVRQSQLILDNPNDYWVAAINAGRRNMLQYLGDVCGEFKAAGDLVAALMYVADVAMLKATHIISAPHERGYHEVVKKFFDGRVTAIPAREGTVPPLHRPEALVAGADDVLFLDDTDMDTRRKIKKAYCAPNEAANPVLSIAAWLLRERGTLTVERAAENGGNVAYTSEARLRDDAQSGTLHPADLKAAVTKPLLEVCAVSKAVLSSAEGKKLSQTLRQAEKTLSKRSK
The assay is described as follows: Trypanosoma cruzi tyrosyl tRNA synthetase (TcYRS) _High Tyrosine SOP. Note: in the data most compounds retested in dose-response had high values. To be noted: 30 µM. The assay is classed as functional.

Assay [8] has as its target T4, Tyrosyl-tRNA synthetase, putative (Trypanosoma cruzi (strain CL Brener)). The assay is described as follows: Trypanosoma cruzi tyrosyl tRNA synthetase (TcYRS) SOP. The assay is classed as functional. To be noted: 30 µM.
Assay [9] concerns the target Chromo domain-containing protein 1 (Saccharomyces cerevisiae (strain ATCC 204508 / S288c) (Baker's yeast)) (UniProt P32657). The assay is described as follows: ScCHD-1 Enzyme Inhibition Assay. Note: in the data most compounds retested in dose-response had high values. It counts as functional. To be noted: 30 µM.

Sequence of Protein translocase subunit SecA (Escherichia coli (strain K12)) (P10408 whole entry): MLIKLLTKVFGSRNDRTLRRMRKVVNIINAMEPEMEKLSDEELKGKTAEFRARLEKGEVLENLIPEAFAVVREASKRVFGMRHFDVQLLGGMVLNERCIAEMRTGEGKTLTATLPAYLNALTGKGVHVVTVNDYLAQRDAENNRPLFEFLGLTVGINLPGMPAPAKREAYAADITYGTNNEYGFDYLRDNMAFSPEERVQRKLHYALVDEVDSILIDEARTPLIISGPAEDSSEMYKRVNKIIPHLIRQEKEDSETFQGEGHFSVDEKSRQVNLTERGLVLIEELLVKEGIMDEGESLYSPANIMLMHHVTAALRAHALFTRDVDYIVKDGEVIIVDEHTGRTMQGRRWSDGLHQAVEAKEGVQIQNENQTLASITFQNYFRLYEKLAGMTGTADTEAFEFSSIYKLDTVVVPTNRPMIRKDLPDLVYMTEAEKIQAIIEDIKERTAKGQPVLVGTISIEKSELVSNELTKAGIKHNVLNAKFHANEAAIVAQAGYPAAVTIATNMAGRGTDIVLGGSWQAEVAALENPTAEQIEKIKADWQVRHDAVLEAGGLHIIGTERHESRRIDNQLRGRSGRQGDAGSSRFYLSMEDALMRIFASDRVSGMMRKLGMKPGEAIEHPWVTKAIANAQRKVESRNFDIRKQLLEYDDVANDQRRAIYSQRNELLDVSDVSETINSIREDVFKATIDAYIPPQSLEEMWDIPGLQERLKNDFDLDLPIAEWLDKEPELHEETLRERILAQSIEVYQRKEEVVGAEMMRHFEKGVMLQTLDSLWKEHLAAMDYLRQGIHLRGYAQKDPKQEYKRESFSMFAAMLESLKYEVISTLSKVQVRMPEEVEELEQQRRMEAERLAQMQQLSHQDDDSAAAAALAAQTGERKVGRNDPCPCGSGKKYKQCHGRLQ
Sequence of Chromo domain-containing protein 1 (Saccharomyces cerevisiae (strain ATCC 204508 / S288c) (Baker's yeast)) (P32657 whole entry, the tested form may be a part): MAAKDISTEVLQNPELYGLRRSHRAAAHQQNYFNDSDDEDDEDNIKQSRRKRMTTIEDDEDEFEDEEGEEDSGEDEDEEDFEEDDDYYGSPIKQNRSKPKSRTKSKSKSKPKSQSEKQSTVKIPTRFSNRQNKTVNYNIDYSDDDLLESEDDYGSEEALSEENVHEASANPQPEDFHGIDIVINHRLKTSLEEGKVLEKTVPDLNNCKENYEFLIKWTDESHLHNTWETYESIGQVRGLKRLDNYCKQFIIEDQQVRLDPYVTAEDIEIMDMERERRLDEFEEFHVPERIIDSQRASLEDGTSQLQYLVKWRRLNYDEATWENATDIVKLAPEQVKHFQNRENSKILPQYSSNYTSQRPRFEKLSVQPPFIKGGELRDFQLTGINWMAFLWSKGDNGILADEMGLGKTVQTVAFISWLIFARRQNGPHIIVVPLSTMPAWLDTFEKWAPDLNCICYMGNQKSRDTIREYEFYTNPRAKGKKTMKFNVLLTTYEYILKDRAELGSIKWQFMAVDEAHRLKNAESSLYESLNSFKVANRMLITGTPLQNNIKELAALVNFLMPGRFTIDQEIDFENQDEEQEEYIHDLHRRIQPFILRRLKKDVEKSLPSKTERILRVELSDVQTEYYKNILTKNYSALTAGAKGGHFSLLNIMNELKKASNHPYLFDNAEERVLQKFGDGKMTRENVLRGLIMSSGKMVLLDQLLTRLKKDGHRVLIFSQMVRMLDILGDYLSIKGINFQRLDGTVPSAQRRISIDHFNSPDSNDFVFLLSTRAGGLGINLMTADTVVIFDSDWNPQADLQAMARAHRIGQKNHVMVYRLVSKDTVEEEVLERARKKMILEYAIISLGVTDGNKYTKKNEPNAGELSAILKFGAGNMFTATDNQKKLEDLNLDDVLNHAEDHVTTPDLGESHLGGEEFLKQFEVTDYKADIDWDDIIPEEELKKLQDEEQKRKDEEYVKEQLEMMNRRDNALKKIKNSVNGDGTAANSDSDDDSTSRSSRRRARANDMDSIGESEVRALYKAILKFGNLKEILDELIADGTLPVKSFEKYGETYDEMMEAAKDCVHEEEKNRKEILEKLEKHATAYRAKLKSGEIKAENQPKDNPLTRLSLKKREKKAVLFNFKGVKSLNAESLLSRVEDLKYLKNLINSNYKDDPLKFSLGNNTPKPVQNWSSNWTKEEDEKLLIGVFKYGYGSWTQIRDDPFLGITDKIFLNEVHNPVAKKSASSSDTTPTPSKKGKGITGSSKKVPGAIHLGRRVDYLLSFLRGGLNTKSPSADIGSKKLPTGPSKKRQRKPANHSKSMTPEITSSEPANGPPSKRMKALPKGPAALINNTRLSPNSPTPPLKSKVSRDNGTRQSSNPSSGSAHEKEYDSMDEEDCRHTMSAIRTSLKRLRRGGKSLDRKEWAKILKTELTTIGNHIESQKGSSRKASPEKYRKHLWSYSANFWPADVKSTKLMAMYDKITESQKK
Sequence of Sialic acid-binding Ig-like lectin 9 (Homo sapiens) (Q9Y336 whole entry): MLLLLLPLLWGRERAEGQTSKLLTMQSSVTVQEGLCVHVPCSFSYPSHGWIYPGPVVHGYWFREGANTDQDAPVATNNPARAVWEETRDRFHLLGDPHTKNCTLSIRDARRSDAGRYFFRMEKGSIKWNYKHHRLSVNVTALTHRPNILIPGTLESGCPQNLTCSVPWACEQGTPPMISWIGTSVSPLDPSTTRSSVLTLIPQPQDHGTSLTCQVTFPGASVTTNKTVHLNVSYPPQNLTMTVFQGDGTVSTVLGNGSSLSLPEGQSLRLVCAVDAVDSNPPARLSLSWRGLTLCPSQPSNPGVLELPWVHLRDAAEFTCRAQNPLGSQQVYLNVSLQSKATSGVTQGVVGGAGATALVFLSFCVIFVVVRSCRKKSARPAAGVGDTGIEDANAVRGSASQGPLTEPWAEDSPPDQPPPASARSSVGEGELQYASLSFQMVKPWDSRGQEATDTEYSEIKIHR

With `Cc1nn(C)c(C)c1C1COCCN1C(=O)c1cnc(N)c(Cl)c1` (stereo not given), the Percent Effect was -2.77% in assay [1]; 23.4% in assay [2]; 2.76% in assay [3]; -1.47% in assay [4]; -2.62% in the assay with Trypanosoma cruzi; 0.356% in assay [5]. The Percent Effect is 10.1% in assay [6]; 4.22% in the assay filed under Homo sapiens; 3.88% in [7]; 19.5% in assay [8]; -7.54% in assay [9].
`Cc1c[nH]c(CN(C)C(=O)c2cccc(CCC(C)(C)O)c2)n1`: the Percent Effect is -4.48% in assay [1]; 8% in assay [2]; -4.37% in assay [3]; 15.8% in assay [4]; 5.16% with Trypanosoma cruzi; 20.3% in [5]. For the same compound, the Percent Effect is 18% in assay [6]; -2.28% in the assay listed under Homo sapiens; 3.83% in [7]; 16.1% in assay [8]; -3.88% in assay [9].
As to `Cc1ccc(C(=O)N2C[C@@H]3OCCN(CCN4CCCC4)[C@@H]3C2)cn1`, the Percent Effect is -3.52% in assay [1]; 8.11% in [2]; 0.326% in [3]; -5.24% in assay [4]; -2.25% in the assay on Trypanosoma cruzi; 2.23% in assay [5]. The Percent Effect is 21% in [6]; -5.79% in the assay filed under Homo sapiens; 5.41% in [7]; 15.4% in assay [8]; -1.17% in assay [9].
With `Cc1nn(C)c(Cl)c1CNCc1cccnc1N1CCN(C)CC1`, the Percent Effect in assay [1] is -3.92%; in assay [2], 13.2%; in assay [3], 2.58%; in assay [4], 7%; in the assay with Trypanosoma cruzi, 2.24%; in assay [5], -5.92%. The Percent Effect in assay [6] was 17.4%; in the assay listed under Homo sapiens, 4.03%; in assay [7], 3.19%; in assay [8], 18.2%; in assay [9], -6.12%.
On to `CC(C)NC(=O)c1nnn(-c2cccc(C(F)(F)F)c2)c1N`, for which the Percent Effect in assay [1] is -2.18%; in assay [2] it was -4.17%; in [3], -2.65%; in [4], -0.424%; with Trypanosoma cruzi, 6.51%; in [5], -4.86%. The Percent Effect in assay [6] is 4.04%; in the assay filed under Homo sapiens it was 11.5%; in [7], 0%; in assay [8] it was 0%; in [9] it was -1.24%.
As for `CS(=O)(=O)c1ccc(C(O)CN2CCC(c3ccn[nH]3)CC2)cc1` (stereo not given), the Percent Effect was -2.89% in assay [1]; 15.2% in assay [2]; -2.45% in [3]; -1.3% in assay [4]; -2.17% with Trypanosoma cruzi; 4.94% in [5]. In addition, the Percent Effect in assay [6] is 5.32%; in the assay filed under Homo sapiens it was -11.8%; in [7], 5.42%; in [8] it was 16.5%; in [9], -6.15%.
Regarding `CN(Cc1ccsc1)C(=O)c1cccc(NS(C)(=O)=O)c1`, the Percent Effect in assay [1] was -5.08%; in assay [2], 20.8%; in assay [3], -4.59%; in assay [4] it was 10.4%; in the assay on Trypanosoma cruzi, 4.12%; in assay [5], -6.41%. The Percent Effect in assay [6] is 3.72%; in the assay listed under Homo sapiens it was 14.4%; in assay [7], 8.74%; in assay [8], 24.4%; in assay [9], -8.96%.
Consider `Cc1cc(C(=O)N2CCc3nnc(N(C)C)cc3C2)c(C)n1C1CC1`, for which the Percent Effect in [1] was -2.94%; in assay [2] it was 3.8%; in [3], -0.0334%; in assay [4], 0.611%; in the assay on Trypanosoma cruzi, -0.513%; in assay [5], 4.52%. Moreover, the Percent Effect in assay [6] was 16.1%; in the assay filed under Homo sapiens, 14%; in assay [7], 8.33%; in [8], 10.1%; in assay [9] it was -3.64%.
With `O=C1CCCCN1Cc1cccc(NC(=O)N2CCSCC2)c1`, the Percent Effect in assay [1] is -4.11%; in assay [2] it was 9.72%; in [3], -6.98%; in [4], 26%; in the assay with Trypanosoma cruzi, 2.43%; in assay [5] it was 8.83%. The Percent Effect is 12.1% in assay [6]; 8.32% in the assay listed under Homo sapiens; 6.32% in assay [7]; 12.8% in assay [8]; -6.96% in assay [9].
As to `CC(C)c1nc2n(n1)CC(NCc1nnnn1C1CC1)CC2` (stereo not given), the Percent Effect was -2.7% in [1]; 32.4% in [2]; -23.1% in assay [3]; 6.96% in assay [4]; 3.87% with Trypanosoma cruzi; -15.6% in [5]. The Percent Effect in assay [6] is 7.39%; in the assay filed under Homo sapiens, 9.98%; in assay [7], 4.43%; in [8] it was 18.5%; in assay [9] it was -10.6%.
